Results as given in PubChem BioAssay.
Where “and” joins values, the source holds several entries; their conditions need not be identical. Identical values can stand only once. Calls of active or inactive are those of the source.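 How the source made its calls: active means inhibition at or above 50% relative to wild type and mutant plate controls; inactive means inhibition below 50%.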

Assay: inhibitors of Chlamydomonas gravitaxis, primary screen, whole organism, Chlamydomonas reinhardtii, WT vs cilia-less mutant, absorbance, 96-well (AID 463189);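 further: 0% = wild type cc124 cells in DMSO and 100% = ciliumless bld1 mutant cells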
Details: OD600 absorbance, 2 days, at 10 µM, active compounds read high

inhibition, inactive:
N=c1ccn2c(n1)OC1[C@@H](O)[C@@H](CO)O[C@H]12 (stereo partly drawn) -5.06%
C[C@@]1(C2CCCC2)Cc2cc(OCC(=O)O)c(Cl)c(Cl)c2C1=O 5.71%
CC(C)COCC(CN(Cc1ccccc1)c1ccccc1)N1CCCC1 (stereo not drawn) -3.6%
N[C@@H](CS(=O)O)C(=O)O 7.29%
NC(Cc1ccc(Cl)cc1)C(=O)O (stereo not drawn) -1.92%
O=C(O)C1=CCCN(CCON=C(c2ccccc2)c2ccccc2)C1 -1.19%
CC(=O)/C(C)=N/O 1.74%
CN1CCc2cc(NC(=O)Nc3cccnc3)ccc21 8.14%
CN(C)CC[C@@H](c1ccc(Br)cc1)c1ccccn1 15%
N=C(N)SCCc1cccc(CCSC(=N)N)c1 2.04%
Cn1c(=O)c2c(nc(/C=C/c3cccc(Cl)c3)n2C)n(C)c1=O 18.1%
COc1ccccc1N1CCN(CCCCNC(=O)c2ccc3ccccc3c2)CC1 6.15%
C#C[C@]1(O)CC[C@H]2[C@@H]3CCC4=Cc5oncc5CC4(C)[C@H]3CCC21C (stereo partly drawn) 4.97%
OC[C@H]1O[C@@H](n2cnc3c(NC4CCCC4)ncnc32)C(O)[C@H]1O (stereo partly drawn) 2.66%
N#Cc1cc2nc(O)c(O)nc2cc1[N+](=O)[O-] 1.78%
NCCS(=O)(=O)O 8.8%
CC(C)NCC(O)c1ccc(O)c(O)c1 (stereo not drawn) -5.24% and 12.5%
O=c1cc(N2CCOCC2)oc2c(-c3ccccc3)cccc12 15.7%
